In the test the test system is E. coli TESEC Mtb Alr. The test is described as follows: growth (OD600 after 10 h); higher = more growth (less inhibition). To be noted: compound 0.1 mM. The procedure: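 TESEC Mtb Alr E. coli, or the Alr+ wild-type control, in 384-well plates with Prestwick library compounds at 0.1 mM and 1% DMSO, across arabinose induction levels of 1E3 to 1E7 nM. Growth is read as OD600 after 10 h at 37 °C in triplicate biological replicates.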

The mark [1] stands for this setting: arabinose 1000 nM, raw OD600 reference: median of DMSO wells 0.294, cell-free background 0.041.
Setting [2] is: arabinose 10000 nM, raw OD600 reference: median of DMSO wells 0.264, cell-free background 0.041.
Where [3] appears, read: arabinose 100000 nM, raw OD600 reference: median of DMSO wells 0.201, cell-free background 0.041.
Setting [4] is: arabinose 1000000 nM, raw OD600 reference: median of DMSO wells 0.193, cell-free background 0.041.
Where [5] appears, read: arabinose 10000000 nM, raw OD600 reference: median of DMSO wells 0.146, cell-free background 0.041.

Molecules are shown by their SMILES. Counter-ions that a name gives are not always drawn. ± gives the standard deviation of the averaged measurements.

As for `CCN(CCCc1ccccc1)CCCc1ccccc1` [Alverine citrate salt], the growth was 0.221 ± 0.013 under setting [1]; 0.286 ± 0.0067 under setting [2]; 0.177 ± 0.0094 under setting [3]; 0.1472 ± 0.00053 under setting [4]; 0.156 ± 0.011 under setting [5].

In the case of `CN1CCC(=C2c3ccccc3C=Cc3ccccc32)CC1` [Cyproheptadine hydrochloride], the growth turned out to be 0.163 ± 0.02 under setting [1]; 0.16 ± 0.0079 under setting [2]; 0.12 ± 0.0049 under setting [3]; 0.0596 ± 0.00044 under setting [4]; 0.0772 ± 0.00078 under setting [5].

For the compound `CC(C)NCC(O)COc1ccc(CCOCC2CC2)cc1` (stereo not given) [Betaxolol hydrochloride], the growth under setting [1] was determined as 0.301 ± 0.0039; the growth under setting [2] was 0.26 ± 0.0051; the growth under setting [3] came to 0.232 ± 0.034; the growth under setting [4] is 0.179 ± 0.014; the growth under setting [5] was determined as 0.161 ± 0.0056.

In the case of `C[C@]12C[C@H](O)[C@H]3[C@@H](CCC4=CC(=O)CC[C@@]43C)[C@@H]1CC[C@@H]2C(=O)CO` [Corticosterone], the growth is 0.195 ± 0.006 under setting [1]; 0.252 ± 0.011 under setting [2]; 0.143 ± 0.015 under setting [3]; 0.16 ± 0.0065 under setting [4]; 0.134 ± 0.0044 under setting [5].

`O=C1CC2(CCCC2)CC(=O)N1CCCCN1CCN(c2ncccn2)CC1` [Buspirone hydrochloride]: the growth reads like this: under setting [1], 0.274 ± 0.0095; under setting [2], 0.2798 ± 0.0023; under setting [3], 0.184 ± 0.028; under setting [4], 0.198 ± 0.011; under setting [5], 0.134 ± 0.0058.

Regarding `Nc1ccc(S(=O)(=O)c2ccc(N)cc2)cc1` [Dapsone], the growth is, setting by setting: under setting [1], 0.282 ± 0.019; under setting [2], 0.23 ± 0.0077; under setting [3], 0.227 ± 0.019; under setting [4], 0.1616 ± 0.0011; under setting [5], 0.141 ± 0.0065.

As to `CN(C)CCCN1c2ccccc2CCc2ccc(Cl)cc21` [Clomipramine hydrochloride], the growth reads like this: under setting [1], 0.03983 ± 0.00015; under setting [2], 0.03953 ± 0.00025; under setting [3], 0.0451 ± 0.0062; under setting [4], 0.04 ± 0.00035; under setting [5], 0.0473 ± 0.0044.

Regarding `CCN(CC)CCOCCOC(=O)C1(c2ccccc2)CCCC1` [Carbetapentane citrate], the growth is, setting by setting: under setting [1], 0.275 ± 0.015; under setting [2], 0.249 ± 0.0094; under setting [3], 0.191 ± 0.03; under setting [4], 0.133 ± 0.004; under setting [5], 0.161 ± 0.0033.

(Values after the supplement of paper PMC9262897, “Low-cost anti-mycobacterial drug discovery using engineered E. coli” (Nature Communications, 2022).)
